Source: PubChem BioAssay (National Center for Advancing Translational Sciences (NCATS))
ALDH1A1 inh = blocks purified human ALDH1A1 activity; 7.3% of 220,000 active; P00352; Purified ALDH1A1, NADH fluorescence, propionaldehyde substrate; Potency, µM (highest dose often 75.3 µM), without a hit: at the highest dose activity, negative = inhibition, most hits filed as inhibitors;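 further: potency means the concentration at half of the fitted maximal effect; plate controls were no enzyme wells and a reference inhibitor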
Target sequence (P00352 whole entry, looked up): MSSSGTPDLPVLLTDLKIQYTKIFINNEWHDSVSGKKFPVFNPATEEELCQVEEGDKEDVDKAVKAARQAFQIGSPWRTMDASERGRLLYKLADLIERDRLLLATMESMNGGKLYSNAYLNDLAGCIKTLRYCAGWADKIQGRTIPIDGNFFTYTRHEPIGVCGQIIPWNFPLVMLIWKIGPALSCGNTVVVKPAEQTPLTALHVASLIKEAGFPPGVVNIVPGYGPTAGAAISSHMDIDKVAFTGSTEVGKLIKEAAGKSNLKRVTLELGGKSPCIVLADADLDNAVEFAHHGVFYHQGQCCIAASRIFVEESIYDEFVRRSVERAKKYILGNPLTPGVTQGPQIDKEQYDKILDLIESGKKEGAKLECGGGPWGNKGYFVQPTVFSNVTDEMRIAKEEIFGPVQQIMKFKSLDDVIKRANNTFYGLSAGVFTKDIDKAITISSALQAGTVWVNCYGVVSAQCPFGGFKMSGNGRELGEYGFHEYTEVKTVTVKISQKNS
PNC assembly inh = perinucleolar compartment assembly inhibition; PC3M PTB-GFP, PNC prevalence imaging, 16 h; active compounds read low; activity change (PNC), negative = inhibition, % at 10 µM; 3.1% of 140,000 active;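 active means readout at or below -70, meaning at least 70% loss of cells showing the perinucleolar compartment, a nuclear body marking cancer cells; inconclusive means readout between -30 and a set limit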;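 further: plate controls were DMSO wells for no effect and camptothecin positive control wells for full effect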
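Compounds are pinned in duplicate onto adhered PC3M cells stably expressing GFP-tagged PTB and incubated 16 h at 37 C. Cells are then fixed, nuclei stained with Hoechst, and PNC-positive cells counted.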
HPGD block = inhibitors of human 15-hydroxyprostaglandin dehydrogenase (HPGD); P15428; purified HPGD, NADH fluorescence kinetic, PGE2 substrate; Potency, µM, inactives show at the top dose activity change, negative = inhibition, usual class: inhibitors; 4.3% of 150,000 active; further: potency means the concentration at half of the fitted maximal effect
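NADH formation kinetics: reaction with 30 uM PGE2 and 1 mM NAD+ (final), 20 nM enzyme, Tris-HCl pH 8 with Tween 20, after 15 min compound preincubation at room temperature. Fluorescence change, last versus first of five reads.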
The depositor's hits bear a star; ? = inconclusive; . = no result shown; [ ] = remark or other dose. An excerpt weighted towards active compounds, which were near 11% of everything screened. Unless noted, the call rests on the fitted dose curve; in most records, active means well fitted inhibition curve with a large enough effect (not every such curve was filed as active); inconclusive means small, poorly fitted or top-dose-only effect, or another doubt; inactive means no such curve, though single readings can be large or run the other way. Unless noted, on the % scale 0 is the no-effect control and ±100 the full control effect.

SMILES | ALDH1A1 inh | PNC assembly inh | HPGD block
Cc1ccc(COc2ccccc2C(=S)N2CCCC2)cc1 | 25µM* | . | .
Cc1ccc(S(=O)(=O)c2ccc(Cl)cc2)cc1S(=O)(=O)NC(C)C(=O)O (stereo not drawn) | 14% | -90* | 1%
N#Cc1c(NC(=O)c2cc(-n3cnnc3)ccc2Cl)sc2c1CCCC2 | 13µM* | 21 | -11%
Cc1cc(C)c(S(=O)(=O)NCC(=O)NCc2ccccn2)c(C)c1 | -10% | . | .
COc1cc2c(cc1OC)CN(C(=O)c1sc(-c3cnccn3)nc1C)CC2 | -10% | . | .
O=C(NCCc1ccccc1)C1CCCN1S(=O)(=O)c1ccccc1 (stereo not drawn) | 5% | . | .
COc1ccc(C)cc1NC(=O)C1CC(=O)OC12CCCCC2 (stereo not drawn) | 3% | -3 | -2%
CC(C)N(CCC(=O)c1ccc2ccccc2c1)Cc1ccccc1 | 0.28µM* | . | ?
O=C(NC(=S)Nc1ccccc1)c1ccc(-c2ccccc2)cc1 | ? | -7 | -15%
O=S(=O)(NC1=NCCCCC1)c1ccc2ccccc2c1 | 1% | 4 | -15%
Clc1ccc(-c2noc(CSc3nnc(-c4ccncc4)n3-c3ccccc3)n2)cc1 | -3% | 25 | -5%
COCCNc1nc2c(c(=O)n(C)c(=O)n2C)n1Cc1cccc(C)c1 | 2% | -2 | 1%
O=C(O)c1c(NC(=O)c2cccc3ccccc23)sc2c1CCC2 | ? | ? | 16µM*
COC(=O)c1c(NC(=O)C(Cl)Cl)sc2c1C(C(=O)OC)CC2 (stereo not drawn) | 0.89µM* | . | .
C=CCOC(=O)C1=C(C)N=C2SCCC(=O)N2C1c1ccc(OC(=O)c2ccco2)cc1 (stereo not drawn) | 20µM* | -127* | -24%
CCN1CCN(c2ccc(NC(=O)c3ccc([N+](=O)[O-])o3)cc2Cl)CC1 | 20µM* | . | .
CCCN(c1ccc(OCC)cc1)S(=O)(=O)c1ccc2c(c1)CCN2C(=O)CCC(=O)O | 3% | 56 | -1%
CN1CCC/C1=C/C=C1\SC(=S)NC1=O | ? | -18 | -20%
C=CCOC(=O)C1=C(C)NC(SCC(=O)Nc2ccc(C)c(Cl)c2)=C(C#N)C1c1ccco1 (stereo not drawn) | ? | 26 | ?
O=C(c1cc(-c2ccccn2)nc2c(Cl)cccc12)N1CCN(S(=O)(=O)c2ccccc2)CC1 | 16µM* | 49 | -16%
O=S(=O)(N/N=C/c1c(F)cccc1Cl)c1ccccc1 | 6.3µM* | -28 | -8%
COc1ccc(/C=N\NC(=O)CNC(=O)C(c2ccccc2)c2ccccc2)cc1[N+](=O)[O-] | 11µM* | ? | -13%
CSc1nc2sc3c(c2c(=O)[nH]1)CCC3 | ? | -16 | ?
Cn1c(Cc2cccs2)nnc1SCC(=O)N1CCc2ccccc21 | -8% | -2 | -9%
CCCCN1C(=O)c2ccc(C(=O)Nc3ccccc3N3CCOCC3)cc2C1=O | 0.89µM* | . | .
SMILES | ALDH1A1 inh | PNC assembly inh | HPGD block
CC(=C/c1ccccc1)/C=C1/SC(N2CCOCC2)=NC1=O | ? | -17 | -23%
N#C/C(=C\c1ccc(O)c(O)c1)C(=O)c1ccc(O)c(O)c1 | ? | . | 7.9µM*
CC(C)c1ccc(NC(=S)NC2CCN(Cc3ccccc3)CC2)cc1 | ? | 80 | -3%
O=C(NNS(=O)(=O)c1ccccc1)c1cnn(-c2ccccc2)c1-n1cccc1 | -12% | -18 | 2%
CC(=O)OC1CC(OC(C)=O)[C@]2(C)C(CC(=O)[C@]3(C)C2CC[C@@]2(C)C(C(=O)O)OC(=O)C4OC423)C1(C)C (stereo partly drawn) | 0% | . | -5%
Cc1ccc(S(=O)(=O)c2c(N)n(/N=C/c3ccco3)c3nc4ccccc4nc23)cc1 | ? | -26 | ?
COc1c(Cl)cc(-c2noc(C)c2C(=O)NC(C)C)cc1Cl | 1% | 56 | -4%
O=C(c1ccc(Br)o1)N(Cc1ccccc1)Cc1ccccc1 | 0.79µM* | 11 | -18%
COc1cc(CC(=O)OCC(=O)Nc2cc([N+](=O)[O-])ccc2Cl)cc(OC)c1OC | -9% | 37 | -12%
Cn1c(=O)c2c(nc(Sc3n[nH]c(N)n3)n2Cc2ccccc2Cl)n(C)c1=O | ? | 51 | ?
COc1ccc(CN(C(=O)CNC(=O)c2ccco2)C(C(=O)NC2CCCC2)c2ccco2)cc1 (stereo not drawn) | 0.4µM* | ? | -1%
N#Cc1cc2c(nc1SCc1cccnc1)CCCC2 | ? | ? | 13µM*
Cc1ccccc1-n1sc2cc(F)ccc2c1=O | 0.56µM* | . | .
Cc1cccc(C(CC(=O)NCc2ccco2)c2ccccc2)c1O (stereo not drawn) | -6% | . | .
CCn1c(-c2ccccc2)c[nH]c1=S | 28µM* | -29 | -28%
CC(=O)n1c(COS(C)(=O)=O)nc2ccccc21 | 4%[13.5 µM] | . | -7%
COc1ccc2c(CC(=O)NC3CCCc4ccccc43)coc2c1 (stereo not drawn) | ? | -13 | .
O=C(c1cc(-c2ccccc2Cl)on1)N1CCN(C(=O)c2ccco2)CC1 | 2% | ? | -19%
CCCCc1nc2c(c3c1C[C@H](C)OC3)CN(C(=O)N[C@@H](C)c1ccccc1)CC2 | 15%[13.5 µM] | . | -7%
COc1cc(/C=N/NC(=O)Cn2ccc(C(F)(F)F)n2)cc(OC)c1OC | -11% | . | .
O=C1c2ccccc2NC(c2ccco2)N1O (stereo not drawn) | ? | ? | -17%
Cc1[nH]c2ccccc2c1C(=O)C(=O)N1CC=C(c2ccccc2)CC1 | 4% | ? | ?
CCOc1ccccc1NC(=O)COC(=O)c1cc(C(=O)OC)cc([N+](=O)[O-])c1 | 2% | 50 | -2%
CNc1ncnc2ccc(-c3ccccc3C)cc12 | -8% | . | .
CC1CCC2(OC1)OC1CC3C4CC[C@@H]5CC(O)CC[C@@]5(C)C4CC(=O)[C@]3(C)C1C2C (stereo partly drawn) | -2% | . | -12%
SMILES | ALDH1A1 inh | PNC assembly inh | HPGD block
Cc1cccc(OCC(=O)N/N=C/c2cc([N+](=O)[O-])ccc2N2CCOCC2)c1 | ? | -2 | ?
CC(C)(C)C(=O)Nc1nc2c(s1)COc1ccccc1-2 | -8% | -11 | -19%
Cc1occc1-c1nnc(SCC(N)=O)o1 | -6% | . | .
O=c1c(-c2ccc(Cl)cc2)nc2cncnc2n1Cc1ccccc1Cl | -16% | . | -11%
CN(Cc1nc(-c2cccnc2)no1)S(=O)(=O)c1ccc(Br)cc1 | 4% | -21 | ?
COc1cccc(OC)c1C(=O)NC(=S)Nc1ccc2c(c1)Cc1ccccc1-2 | 10µM* | ? | -17%
CC(C)OC(=O)C1C(=O)CC(C)(O)C(C(=O)OC(C)C)C1c1ccc(F)cc1 (stereo not drawn) | 0% | 23 | -2%
COc1cc2c(cc1NC(=O)CSCC(=O)O)oc1ccccc12 | ? | -127* | ?
CCOC(=O)Cn1nc(C)c(NC(=O)c2ccc([N+](=O)[O-])c(C)c2)c1C | -2% | . | .
O=C(Cn1cc(C(F)(F)F)ccc1=O)N1CCN(S(=O)(=O)c2ccc(Cl)cc2)CC1 | -22% | -20 | -5%
CNC(=S)N1N=C(c2ccc(Br)cc2)CC1c1ccc(OC)cc1 (stereo not drawn) | 7.1µM* | -121* | 35µM*
C#CC[N+]1(CC#Cc2ccc(C)cc2)CCCCC1 | -1% | 38 | -4%
CCOc1ccc(NCc2nnc(SCc3ccccc3Cl)n2-c2ccccc2)cc1 | 13µM* | -17 | -15%
COc1ccc(NC(=S)N(C)CC2COc3ccccc3O2)cc1 (stereo not drawn) | -7% | . | .
O=C(CN(C(=O)CSc1nc2ccccc2o1)c1ccccc1F)NC1CCCCC1 | 9% | -3 | -5%
Nc1ccc(O)c(C(=O)O)c1 | ? | . | 11µM*
COc1ccc(-c2nc3cnc(N4CCN(C)CC4)nc3n(Cc3cccs3)c2=O)cc1 | -5% | . | .
Cc1nnc(SCC(=O)NCc2cccs2)n1-c1ccccc1 | -4% | -21 | 2%
